According to PubChem BioAssay AID1159580 (chemical genetic matrix, 2015):
Values joined by “and” are separate entries in the source; they are usually repeats but may differ in a detail not shown here. Equal entries are not always repeated. Screen size: about 5,500 compounds; about 2,000 (36%) were called active. Inconclusive results (about 18%) are left out. Cut-off read from the data, not from the text of the source: active = normalized growth mostly below about 0.91 (no sharp cut-off); inconclusive = no clear call, values can overlap the other calls; inactive = mostly above about 0.92. Some of the results follow.

Test: chemical genetic growth profiling, strain panel (AID 1159580);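 note: tested at 20 µM; growth read once vehicle control cultures reached saturation at 30 °C; 1 = growth at the plate median or of vehicle wells; lower values mean less growth of the strain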
Conditions: growth OD

Measured: normalized growth

COC(=O)COc1ccc(Cl)cc1Cl
inactive: S. cerevisiae deletion strains, locus YAL013W, strain DEP1, active compounds read low 1 | S. cerevisiae deletion strains, locus YBR021W, strain FUR4, active compounds read low 1.01 | S. cerevisiae deletion strains, locus YBR229C, strain ROT2, active compounds read low 1.01 | S. cerevisiae deletion strains, locus YCL029C, strain bik1, active compounds read low 1.02 | S. cerevisiae deletion strains, locus YDL035C, strain GPR1, active compounds read low 1.02 | S. cerevisiae deletion strains, locus YDL074C, strain BRE1, active compounds read low 1.03 | S. cerevisiae deletion strains, locus YDL101C, strain DUN1, active compounds read low 1.01 | S. cerevisiae deletion strains, locus YDL134C, strain PPH21, active compounds read low 1.01 | S. cerevisiae deletion strains, locus YDL185W, strain tfp1, active compounds read low 1.01 | S. cerevisiae deletion strains, locus YDL192W, strain arf1, active compounds read low 1.02 | S. cerevisiae deletion strains, locus YDR101C, strain arx1, active compounds read low 1.02 | S. cerevisiae deletion strains, locus YDR150W, strain NUM1, active compounds read low 1 | S. cerevisiae deletion strains, locus YDR162C, strain NBP2, active compounds read low 0.996 | S. cerevisiae deletion strains, locus YDR318W, strain mcm21, active compounds read low 1.02 | S. cerevisiae deletion strains, locus YDR388W, active compounds read low 1.02 | S. cerevisiae deletion strains, locus YDR502C, strain sam2, active compounds read low 1.02 | S. cerevisiae deletion strains, locus YEL061C, strain CIN8, active compounds read low 1 | S. cerevisiae deletion strains, locus YER110C, active compounds read low 1.01 | S. cerevisiae deletion strains, locus YER155C, strain BEM2, active compounds read low 1 | S. cerevisiae deletion strains, locus YER167W, strain BCK2, active compounds read low 1 | S. cerevisiae deletion strains, locus YGL078C, strain dbp3, active compounds read low 1.01 | S. cerevisiae deletion strains, locus YGL086W, strain mad1, active compounds read low 1 | S. cerevisiae deletion strains, locus YGL248W, strain PDE1, active compounds read low 1.01 | S. cerevisiae deletion strains, locus YGR078C, strain PAC10, active compounds read low 1.02 | S. cerevisiae deletion strains, locus YGR135W, strain pre9, active compounds read low 1.02 | S. cerevisiae deletion strains, locus YGR229C, strain SMI1, active compounds read low 1.01 | S. cerevisiae deletion strains, locus YGR252W, strain gcn5, active compounds read low 1.04 | S. cerevisiae deletion strains, locus YHR030C, strain SLT2, active compounds read low 1.01 and 1.04 | S. cerevisiae deletion strains, locus YHR079C, strain IRE1 (second series), active compounds read low 1.01 | S. cerevisiae deletion strains, locus YHR079C, strain IRE1, active compounds read low 1.03 | S. cerevisiae deletion strains, locus YHR094C, strain hxt1, active compounds read low 1.02 | S. cerevisiae deletion strains, locus YHR129C, strain ARP1, active compounds read low 1.01 | S. cerevisiae deletion strains, locus YHR200W, strain rpn10, active compounds read low 1.01 | S. cerevisiae deletion strains, locus YIL066C, strain RNR3, active compounds read low 1.02 | S. cerevisiae deletion strains, locus YIL073C, strain SPO22, active compounds read low 1.08 | S. cerevisiae deletion strains, locus YIL125W, strain kgd1, active compounds read low 1.01 | S. cerevisiae deletion strains, locus YIR030C, strain dcg1, active compounds read low 1.02 | S. cerevisiae deletion strains, locus YJL095W, strain BCK1, active compounds read low 1 and 1.05 | S. cerevisiae deletion strains, locus YJL134W, strain LCB3, active compounds read low 1 | S. cerevisiae deletion strains, locus YJL168C, strain set2, active compounds read low 1.02 | S. cerevisiae deletion strains, locus YJL187C, strain SWE1 (second series), active compounds read low 1.01 | S. cerevisiae deletion strains, locus YJR043C, strain POL32, active compounds read low 1.01 | S. cerevisiae deletion strains, locus YJR066W, strain TOR1, active compounds read low 0.975 | S. cerevisiae deletion strains, locus YJR075W, strain HOC1, active compounds read low 1.01 | S. cerevisiae deletion strains, locus YKL009W, strain mrt4, active compounds read low 1.03 | S. cerevisiae deletion strains, locus YKL068W, active compounds read low 1.01 | S. cerevisiae deletion strains, locus YKL085W, strain MDH1 (second series), active compounds read low 0.993 | S. cerevisiae deletion strains, locus YKL085W, strain MDH1, active compounds read low 0.993 | S. cerevisiae deletion strains, locus YKL190W, strain CNB1, active compounds read low 1.01 | S. cerevisiae deletion strains, locus YKR001C, strain vps1, active compounds read low 1.04 | S. cerevisiae deletion strains, locus YLR039C, strain RIC1, active compounds read low 1.02 | S. cerevisiae deletion strains, locus YLR058C, strain SHM2, active compounds read low 1.02 | S. cerevisiae deletion strains, locus YLR102C, strain apc9, active compounds read low 1.01 | S. cerevisiae deletion strains, locus YLR113W, strain HOG1, active compounds read low 0.974 | S. cerevisiae deletion strains, locus YLR262C, strain YPT6, active compounds read low 1.06 | S. cerevisiae deletion strains, locus YLR268W, strain sec22, active compounds read low 1.03 | S. cerevisiae deletion strains, locus YLR330W, strain CHS5, active compounds read low 1.01 | S. cerevisiae deletion strains, locus YLR342W, strain FKS1 (second series), active compounds read low 1.01 | S. cerevisiae deletion strains, locus YLR371W, strain rom2, active compounds read low 1.01 | S. cerevisiae deletion strains, locus YLR418C, strain cdc73, active compounds read low 1.04 | S. cerevisiae deletion strains, locus YML016C, strain PPZ1, active compounds read low 1.01 | S. cerevisiae deletion strains, locus YML032C, strain rad52, active compounds read low 1.02 | S. cerevisiae deletion strains, locus YML124C, strain tub3, active compounds read low 1.02 | S. cerevisiae deletion strains, locus YMR078C, strain ctf18, active compounds read low 1.03 | S. cerevisiae deletion strains, locus YMR223W, strain ubp8, active compounds read low 1.02 | S. cerevisiae deletion strains, locus YMR263W, strain SAP30, active compounds read low 1 | S. cerevisiae deletion strains, locus YMR307W, strain GAS1, active compounds read low 1.02 | S. cerevisiae deletion strains, locus YNL067W, strain RPL9B, active compounds read low 1 | S. cerevisiae deletion strains, locus YNL128W, strain TEP1, active compounds read low 1.01 | S. cerevisiae deletion strains, locus YNL153C, strain GIM3, active compounds read low 1.01 | S. cerevisiae deletion strains, locus YNL183C, strain NPR1, active compounds read low 0.969 | S. cerevisiae deletion strains, locus YNL233W, strain BNI4, active compounds read low 1 | S. cerevisiae deletion strains, locus YNL250W, strain rad50, active compounds read low 1.01 | S. cerevisiae deletion strains, locus YNL271C, strain bni1, active compounds read low 1 | S. cerevisiae deletion strains, locus YNL298W, strain CLA4, active compounds read low 1.04 | S. cerevisiae deletion strains, locus YNL307C, strain MCK1, active compounds read low 1.03 | S. cerevisiae deletion strains, locus YNL322C, strain KRE1, active compounds read low 1.01 | S. cerevisiae deletion strains, locus YNR052C, strain pop2, active compounds read low 1.03 | S. cerevisiae deletion strains, locus YOL006C, strain TOP1, active compounds read low 1.02 | S. cerevisiae deletion strains, locus YOL012C, strain htz1 1.19 | S. cerevisiae deletion strains, locus YOL147C, strain pex11, active compounds read low 1.01 | S. cerevisiae deletion strains, locus YOR061W, strain CKA2, active compounds read low 0.997 | S. cerevisiae deletion strains, locus YOR069W, strain VPS5, active compounds read low 1 | S. cerevisiae deletion strains, locus YOR136W, strain idh2, active compounds read low 1.02 | S. cerevisiae deletion strains, locus YOR144C, strain elg1, active compounds read low 1.02 | S. cerevisiae deletion strains, locus YOR184W, strain ser1, active compounds read low 1.03 | S. cerevisiae deletion strains, locus YOR231W, strain MKK1, active compounds read low 1.04 | S. cerevisiae deletion strains, locus YOR316C, strain cot1, active compounds read low 1.01 | S. cerevisiae deletion strains, locus YPL055C, strain LGE1, active compounds read low 1.02 | S. cerevisiae deletion strains, locus YPL241C, strain CIN2, active compounds read low 1 | S. cerevisiae deletion strains, locus YPL256C, strain CLN2, active compounds read low 1.05 | S. cerevisiae deletion strains, locus YPR119W, strain clb2, active compounds read low 1.01 | S. cerevisiae deletion strains, locus YPR141C, strain kar3, active compounds read low 1.01 | S. cerevisiae deletion strains, locus YPR163C, strain tif3, active compounds read low 1.02 | S. cerevisiae deletion strains, locus YPR167C, strain met16, active compounds read low 1.01 | S. cerevisiae deletion strains, strain wtn01, active compounds read low 1.01 | S. cerevisiae strains, strain wild type, active compounds read low 1
